Test results: PubChem BioAssay (Tox21)
Records with an inconclusive call do not appear. Activity calls are given as the source filed them. Unless noted, calls come from the whole dose curve.

Experiments:
[1] = Nuclear factor erythroid 2-related factor 2/antioxidant responsive element (Nrf2/ARE) small molecule agonists: qHTS cell viability counter screen in human keratinocytes (AID 1919968; active = well fitted curve in the direction sought with a large enough effect in the repeat runs; an effect the other way counts as inactive or inconclusive; note: nearly all actives have a fitted effect of over 55% in size)
Outline: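 Seed 1,500 KeratinoSens cells per well, then incubate 5 h at 37 C/5% CO2. Add compounds in DMSO and incubate 23 h. Add CellTiter-Fluor, wait 1 h and read fluorescence.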

[2] = Nuclear factor erythroid 2-related factor 2/antioxidant responsive element (Nrf2/ARE) small molecule agonists: luciferase reporter gene qHTS assay in human keratinocytes (AID 1919969); note: nearly all actives have a fitted effect of over 35% in size
[3] = target: Gonadotropin-releasing hormone receptor (Homo sapiens) (UniProt P30968); test: Human gonadotropin-releasing hormone receptor (GnRHR) small molecule agonists, calcium flux assay in GnRHR-HEK293 cells (AID 1920063); note: nearly all actives have a fitted effect of over 35% in size
Outline: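 Cells: HEK293 stably expressing human GnRHR. Steps: overnight (18 h) culture, 1 h calcium dye loading at 37 C, compound addition, kinetic fluorescence read at 480/540 nm. Each compound tested at 15 concentrations in triplicate.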

[4] = target: KiSS-1 receptor (Homo sapiens) (UniProt Q969F8); test: Human kisspeptin (KISS1R) small molecule agonists, calcium flux assay in KISS1R-HEK293 cells (AID 1920064; active = well fitted curve in the direction sought with a large enough effect in the repeat runs; an effect the other way counts as inactive or inconclusive)
Outline: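 Cells plated and incubated 18 h; dye added, 1 h at 37 C; compounds in DMSO pinned in; signal read at 480/540 nm every second for 3 min. Each compound tested at 15 concentrations in triplicate.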

[5] = G protein-coupled receptor (GPCR) small molecule agonists, calcium flux assay: HEK293 wild type cell line counter screen (AID 1920065)
Outline: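 Counter-screen of the Tox21 10K library for non-specific calcium release: dye-loaded cells received compounds in DMSO and were monitored by kinetic fluorescence (480/540 nm, 3 min). Fifteen concentrations, run in triplicate.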

[6] = p53 small molecule agonists, cell-based qHTS assay with human liver microsomes (AID 1963577);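 note: p53 response element beta-lactamase reporter cells with liver microsomes plus NADPH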
Outline: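 HLM-supplemented p53RE-bla reporter assay: 16 h compound exposure at 37 C, microsomes and NADPH each 0.5 mg/mL final, read by fluorescence intensity.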

[7] = p53 small molecule agonists, cell-based qHTS assay with rat liver microsomes (AID 1963578)
Outline: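 Quantitative HTS of the Tox21 10K library: p53RE-bla cells, rat liver microsomes plus NADPH at 0.5 mg/mL final each, 16 h at 37 C, beta-lactamase fluorescence detection.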

[8] = p53 small molecule agonists, cell-based qHTS assay with human liver microsomes: qHTS cell viability counter screen (AID 1963579); note: nearly all actives have a fitted effect of over 45% in size
Outline: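 Viability of p53RE-bla cells is measured as CellTiter-Glo luminescence following a 16 h, 37 C incubation with compound, liver microsomes from human donors and NADPH.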

[9] = p53 small molecule agonists, cell-based qHTS assay with rat liver microsomes: qHTS cell viability counter screen (AID 1963580); note: nearly all actives have a fitted effect of over 45% in size
Outline: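 Viability is assessed in parallel with the p53 reporter read: HCT-116 p53RE-bla cells receive compounds plus rat microsomes and NADPH (0.5 mg/mL final apiece), incubate 16 h at 37 C, and then CellTiter-Glo luminescence is recorded.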

[10] = p53 small molecule agonists, cell-based qHTS assay: qHTS cell viability counter screen (AID 1963581); note: nearly all actives have a fitted effect of over 45% in size
Outline: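 Cells: HCT-116 with p53 response element-driven beta-lactamase. Treatment: 16 h, 37 C, compounds in DMSO. Read: CellTiter-Glo luminescence after 30 min RT.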

[11] = p53 small molecule agonists, cell-based qHTS assay (AID 1963582; active = well fitted activation curve with a large enough effect in the signal ratio in the repeat runs, not every such curve was filed as active; the % refers to the signal ratio)
Outline: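 Quantitative HTS in p53RE-bla cells: after a 5 h settling period, compounds delivered in DMSO were left on cells for 16 h at 37 C, and reporter induction was measured as fluorescence following 2 h substrate loading.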

[12] = target: 5-hydroxytryptamine receptor 2A (Homo sapiens) (UniProt P28223); test: 5-hydroxytryptamine receptor 2A (HTR2A) small molecule antagonists, cell-based qHTS assay (AID 1963586); note: nearly all actives have a fitted effect of over 45% in size
Outline: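 Antagonist-mode intracellular calcium assay: DOI (4 nM) added after 5 min compound pre-incubation at room temperature to dye-loaded HTR2A-CHO cells. Fluorescence followed for 3 min, sampled every second.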

[13] = target: 5-hydroxytryptamine receptor 2A (Homo sapiens) (UniProt P28223); test: 5-hydroxytryptamine receptor 2A (HTR2A) small molecule agonists, cell-based qHTS assay (AID 1963587); note: nearly all actives have a fitted effect of over 30% in size
Outline: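 CHO cells stably expressing human HTR2A, plated 18 h, loaded with calcium dye 1 h at 37 C. Agonist mode: compounds added and intracellular calcium fluorescence recorded kinetically for 2 min at 1 sec intervals.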

[14] = target: Muscarinic acetylcholine receptor M1 (Homo sapiens) (UniProt P11229); test: Cholinergic receptor muscarinic 1 (CHRM1) small molecule antagonists, cell-based qHTS assay (AID 1963588); note: nearly all actives have a fitted effect of over 40% in size
Outline: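 CHRM1-CHO calcium-flux assay, antagonist mode. Cells were seeded 18 h, dye-loaded 1 h at 37 C and given compound for 5 min at RT, then acetylcholine was added at 50nM. FDSS fluorescence was read 3 min; 15 concentrations, three runs.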

[15] = target: Muscarinic acetylcholine receptor M1 (Homo sapiens) (UniProt P11229); test: Cholinergic receptor muscarinic 1 (CHRM1) small molecule agonists, cell-based qHTS assay (AID 1963589); note: nearly all actives have a fitted effect of over 35% in size
Outline: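 Agonist-mode qHTS in CHO cells stably carrying human muscarinic M1. Intracellular calcium is tracked by fluorescence every second after compound transfer; each compound runs at 15 concentrations in three independent runs.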

[16] = cAMP Responsive Elements (CRE) small molecule agonists, cell-based qHTS assay (AID 1963590)
Outline: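 Agonist mode qHTS in CRE-bla HEK 293T cells: compounds dosed from DMSO for 3 h at 37 C/5% CO2, followed by LiveBLAzer B/G FRET substrate for 2 h at room temperature.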

[17] = target: Beta-2 adrenergic receptor (Homo sapiens) (UniProt P07550); test: Adrenergic beta2 receptor (ADRB2) small molecule antagonists, cell-based qHTS assay (AID 1963592); note: series mostly up to about 92 µM; nearly all actives have a fitted effect of over 50% in size
Outline: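 Cells (CHO, stable ADRB2 overexpression) incubated 18-20hr at 37C; compounds added from DMSO; agonist mix (1nM isoproterenol, 100uM IBMX, 25uM Ro-20-1724) added; 0.5hr RT; d2-cAMP and anti-cAMP-cryptate added; 1hr RT; 665/615 nm read.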

[18] = target: D(2) dopamine receptor (Homo sapiens) (UniProt P14416); test: Dopamine D2 receptor (DRD2) small molecule agonists, cell-based qHTS assay (AID 1963594); note: nearly all actives have a fitted effect of over 35% in size
Outline: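 HEK293 cells stably expressing human DRD2, pre-treated with PDE inhibitor Ro20-1724 (0.1 mM final) and compound 10 min at room temperature, then stimulated with NKH477 (200nM […]) for 30 min. cAMP read by HTRF (665/620 nm).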

[19] = target: D(2) dopamine receptor (Homo sapiens) (UniProt P14416); test: Dopamine D2 receptor (DRD2) small molecule antagonists, cell-based qHTS assay (AID 1963595; active = well fitted inhibition curve with a large enough effect in the signal ratio in the repeat runs, with a control signal flat; the % refers to the signal ratio)
Outline: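 Antagonism was scored as restored cAMP in HEK293-DRD2 cells. These cells were stimulated with 200 nM NKH477 and 12 nM quinpirole for 30 min at room temperature, in the presence of 0.1 mM Ro20-1724.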

[20] = cAMP Responsive Elements (CRE) small molecule antagonists, cell-based qHTS assay (AID 1963591; active = well fitted inhibition curve with a large enough effect in the signal ratio in the repeat runs, not every such curve was filed as active; the % refers to the signal ratio)
Outline: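 Antagonist mode: test compounds are co-incubated with the adenylyl cyclase activator NKH477 (0.25 uM final) on CRE-bla HEK293T cells for 3 h at 37 °C, followed by LiveBLAzer substrate loading.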

Measured: Potency

KiSS-1 receptor (Homo sapiens), sequence (Q969F8 whole entry, looked up): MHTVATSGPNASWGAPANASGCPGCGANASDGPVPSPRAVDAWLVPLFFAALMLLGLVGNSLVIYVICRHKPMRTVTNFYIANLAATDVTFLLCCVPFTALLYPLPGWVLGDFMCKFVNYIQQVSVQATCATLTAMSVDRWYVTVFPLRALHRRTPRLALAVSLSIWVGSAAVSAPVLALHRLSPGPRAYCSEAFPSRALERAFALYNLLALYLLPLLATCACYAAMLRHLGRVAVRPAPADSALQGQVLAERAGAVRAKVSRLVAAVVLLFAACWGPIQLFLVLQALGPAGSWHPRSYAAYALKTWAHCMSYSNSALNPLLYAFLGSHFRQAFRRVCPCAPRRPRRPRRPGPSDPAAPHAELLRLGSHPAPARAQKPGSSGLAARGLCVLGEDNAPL
Beta-2 adrenergic receptor (Homo sapiens), sequence (P07550 whole entry, looked up): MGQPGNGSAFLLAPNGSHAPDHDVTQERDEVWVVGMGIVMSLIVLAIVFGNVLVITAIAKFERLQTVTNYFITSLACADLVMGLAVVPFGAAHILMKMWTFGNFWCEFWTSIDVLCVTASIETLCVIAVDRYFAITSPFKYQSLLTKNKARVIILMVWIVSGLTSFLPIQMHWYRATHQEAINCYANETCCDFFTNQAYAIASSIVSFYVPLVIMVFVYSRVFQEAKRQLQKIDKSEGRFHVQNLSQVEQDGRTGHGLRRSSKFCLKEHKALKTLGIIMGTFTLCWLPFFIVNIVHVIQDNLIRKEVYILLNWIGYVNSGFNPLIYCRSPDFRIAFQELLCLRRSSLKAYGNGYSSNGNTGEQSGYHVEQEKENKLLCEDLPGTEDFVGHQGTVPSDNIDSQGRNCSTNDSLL
Muscarinic acetylcholine receptor M1 (Homo sapiens), sequence (P11229 whole entry, looked up): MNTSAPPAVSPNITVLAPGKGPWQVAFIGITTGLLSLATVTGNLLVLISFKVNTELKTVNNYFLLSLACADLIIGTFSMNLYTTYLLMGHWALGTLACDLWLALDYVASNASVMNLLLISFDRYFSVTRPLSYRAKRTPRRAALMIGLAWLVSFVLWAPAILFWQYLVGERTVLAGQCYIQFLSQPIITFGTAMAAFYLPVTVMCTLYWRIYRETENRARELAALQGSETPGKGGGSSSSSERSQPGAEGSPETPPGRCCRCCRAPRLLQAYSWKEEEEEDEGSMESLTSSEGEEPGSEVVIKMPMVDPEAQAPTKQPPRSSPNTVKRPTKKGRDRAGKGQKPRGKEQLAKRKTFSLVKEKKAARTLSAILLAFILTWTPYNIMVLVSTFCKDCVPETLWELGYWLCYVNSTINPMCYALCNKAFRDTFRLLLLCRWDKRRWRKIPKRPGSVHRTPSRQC
5-hydroxytryptamine receptor 2A (Homo sapiens), sequence (P28223 whole entry, looked up): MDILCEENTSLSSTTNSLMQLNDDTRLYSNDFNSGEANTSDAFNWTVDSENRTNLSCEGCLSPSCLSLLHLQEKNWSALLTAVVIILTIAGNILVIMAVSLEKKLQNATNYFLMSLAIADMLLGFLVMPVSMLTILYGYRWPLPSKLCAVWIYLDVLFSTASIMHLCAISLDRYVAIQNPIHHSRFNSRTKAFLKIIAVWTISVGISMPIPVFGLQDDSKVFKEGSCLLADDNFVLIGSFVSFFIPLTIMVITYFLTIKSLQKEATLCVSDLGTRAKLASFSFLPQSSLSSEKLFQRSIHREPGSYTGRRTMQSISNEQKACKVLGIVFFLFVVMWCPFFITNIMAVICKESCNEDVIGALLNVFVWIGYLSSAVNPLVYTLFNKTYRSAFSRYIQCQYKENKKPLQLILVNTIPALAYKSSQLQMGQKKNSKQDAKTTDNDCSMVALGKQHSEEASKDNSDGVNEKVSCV
Gonadotropin-releasing hormone receptor (Homo sapiens), sequence (P30968 whole entry, looked up): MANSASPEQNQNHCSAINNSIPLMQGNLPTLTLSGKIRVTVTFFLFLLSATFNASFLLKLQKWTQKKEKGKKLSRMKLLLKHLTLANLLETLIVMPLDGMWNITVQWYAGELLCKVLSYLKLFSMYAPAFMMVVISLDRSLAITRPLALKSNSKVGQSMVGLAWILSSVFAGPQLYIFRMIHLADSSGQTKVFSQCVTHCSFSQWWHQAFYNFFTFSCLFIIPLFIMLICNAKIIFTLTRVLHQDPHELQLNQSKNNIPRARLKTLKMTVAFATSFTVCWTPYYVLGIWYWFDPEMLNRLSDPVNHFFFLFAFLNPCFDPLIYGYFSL
D(2) dopamine receptor (Homo sapiens), sequence (P14416 whole entry, looked up): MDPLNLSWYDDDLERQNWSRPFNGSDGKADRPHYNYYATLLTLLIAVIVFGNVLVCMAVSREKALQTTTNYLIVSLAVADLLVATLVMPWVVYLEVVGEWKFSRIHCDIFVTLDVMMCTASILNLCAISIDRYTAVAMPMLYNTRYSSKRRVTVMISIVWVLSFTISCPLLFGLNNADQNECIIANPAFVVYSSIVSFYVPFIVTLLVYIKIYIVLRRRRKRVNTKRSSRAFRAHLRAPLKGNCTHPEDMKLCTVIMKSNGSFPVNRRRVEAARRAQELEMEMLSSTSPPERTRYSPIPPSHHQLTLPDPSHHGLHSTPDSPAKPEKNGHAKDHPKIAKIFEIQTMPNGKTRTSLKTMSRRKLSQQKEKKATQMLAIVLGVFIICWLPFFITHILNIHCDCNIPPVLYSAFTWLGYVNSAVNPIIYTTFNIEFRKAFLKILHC

CC(=O)O[C@H]1C[C@@H]2CC[C@@]1(C)C2(C)C
not listed: [20]
inactive: all other assays above

ClCCCl
not listed: [20]
inactive: all other assays above

NC(=S)N/N=C/c1cccnc1
not listed: [16]
inactive: all other assays above

O=S(=O)(O)c1cccc(S(=O)(=O)O)c1
not listed: [16]
inactive: all other assays above

CCOCCOC(=O)/C=C/c1ccc(OC)cc1
not listed: [15]
inactive: all other assays above

COC(=O)CC(C(C)=O)C(=O)OC (configuration not stated)
not listed: [15] | [18]
inactive: all other assays above

NCc1ccc(S(N)(=O)=O)cc1
not listed: [16]
inactive: all other assays above
